Results on ten substances are retold here after publication PMC7883291.

What all share (assay): cross-link between two proteins; cross-linking mass spectrometry
For assay [1], the target named is Cytochrome b-c1 complex subunit 2, mitochondrial (UniProt P23004).
Assay [2] deals with NADH dehydrogenase [ubiquinone] 1 alpha subcomplex subunit 1 (UniProt Q02377).
In assay [3] the target is NADH dehydrogenase [ubiquinone] 1 alpha subcomplex subunit 13 (UniProt Q95KV7).
For assay [4], the target named is NADH dehydrogenase [ubiquinone] 1 alpha subcomplex subunit 7 (UniProt Q05752).
NADH dehydrogenase [ubiquinone] 1 alpha subcomplex subunit 7, sequence (Q05752 whole entry, one chain of several): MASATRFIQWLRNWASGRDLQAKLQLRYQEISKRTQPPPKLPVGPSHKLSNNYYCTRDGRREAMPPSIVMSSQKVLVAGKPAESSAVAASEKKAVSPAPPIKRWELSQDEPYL
Assay [5] addresses NADH dehydrogenase [ubiquinone] 1 beta subcomplex subunit 11, mitochondrial (UniProt Q8HXG5).
The target of assay [6] is NADH dehydrogenase [ubiquinone] 1 beta subcomplex subunit 4 (UniProt P48305).
NADH dehydrogenase [ubiquinone] 1 beta subcomplex subunit 4, sequence (P48305 whole entry, one chain of several): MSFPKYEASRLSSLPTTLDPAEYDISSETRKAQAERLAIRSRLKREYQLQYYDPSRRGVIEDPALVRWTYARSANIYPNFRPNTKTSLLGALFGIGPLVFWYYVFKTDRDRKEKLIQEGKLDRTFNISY
Assay [7] concerns the target NADH dehydrogenase [ubiquinone] iron-sulfur protein 4, mitochondrial (UniProt Q02375).

NADH dehydrogenase [ubiquinone] 1 beta subcomplex subunit 11, mitochondrial, sequence (Q8HXG5 whole entry, one chain of several): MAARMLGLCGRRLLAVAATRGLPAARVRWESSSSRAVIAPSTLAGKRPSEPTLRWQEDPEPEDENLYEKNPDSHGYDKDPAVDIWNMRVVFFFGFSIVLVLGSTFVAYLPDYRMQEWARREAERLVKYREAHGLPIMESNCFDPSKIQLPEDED
Cytochrome b-c1 complex subunit 2, mitochondrial, sequence (P23004 whole entry, one chain of several): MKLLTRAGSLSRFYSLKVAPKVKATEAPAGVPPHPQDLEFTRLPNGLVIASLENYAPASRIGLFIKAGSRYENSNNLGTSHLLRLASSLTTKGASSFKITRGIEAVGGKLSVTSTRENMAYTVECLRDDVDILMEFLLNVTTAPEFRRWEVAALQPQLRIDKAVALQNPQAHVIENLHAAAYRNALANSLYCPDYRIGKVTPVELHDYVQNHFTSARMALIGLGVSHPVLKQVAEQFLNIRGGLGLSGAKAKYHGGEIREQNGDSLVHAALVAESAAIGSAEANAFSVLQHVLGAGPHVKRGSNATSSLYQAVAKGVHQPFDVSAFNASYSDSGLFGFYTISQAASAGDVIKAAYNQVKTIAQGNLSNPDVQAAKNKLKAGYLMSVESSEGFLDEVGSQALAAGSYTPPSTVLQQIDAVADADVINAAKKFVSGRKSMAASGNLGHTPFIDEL
NADH dehydrogenase [ubiquinone] iron-sulfur protein 4, mitochondrial, sequence (Q02375 whole entry): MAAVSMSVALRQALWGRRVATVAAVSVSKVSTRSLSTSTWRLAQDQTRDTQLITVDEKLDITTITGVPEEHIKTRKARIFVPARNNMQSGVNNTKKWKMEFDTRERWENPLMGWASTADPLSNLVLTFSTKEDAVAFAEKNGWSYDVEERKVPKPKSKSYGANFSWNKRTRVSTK
NADH dehydrogenase [ubiquinone] 1 alpha subcomplex subunit 1, sequence (Q02377 whole entry, one chain of several): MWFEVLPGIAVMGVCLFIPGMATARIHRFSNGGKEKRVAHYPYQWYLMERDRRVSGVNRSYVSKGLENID
NADH dehydrogenase [ubiquinone] 1 alpha subcomplex subunit 6, Q02366, sequence (Q02366 whole entry, one chain of several): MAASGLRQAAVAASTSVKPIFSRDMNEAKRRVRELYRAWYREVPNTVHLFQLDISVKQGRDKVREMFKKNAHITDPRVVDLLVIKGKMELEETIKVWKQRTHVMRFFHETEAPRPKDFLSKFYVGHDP
NADH dehydrogenase [ubiquinone] 1 alpha subcomplex subunit 13, sequence (Q95KV7 whole entry, one chain of several): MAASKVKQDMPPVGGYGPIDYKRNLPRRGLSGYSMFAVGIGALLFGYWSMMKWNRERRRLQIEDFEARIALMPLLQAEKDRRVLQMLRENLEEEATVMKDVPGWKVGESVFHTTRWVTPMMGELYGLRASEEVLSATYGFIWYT

Regarding “Cytochrome c1, heme protein, mitochondrial, P00125”, the “listed as a hit” value in assay [1] is listed as “yes”.
On the same count and under the same terms, the same measure for “Cytochrome b-c1 complex subunit 7, P00129”: “yes”.
On to “NADH dehydrogenase [ubiquinone] 1 alpha subcomplex subunit 8, P42029”, for which the “listed as a hit” value in assay [2] is given as “yes”.
On to “NADH dehydrogenase [ubiquinone] iron-sulfur protein 5, Q02379”, for which the “listed as a hit” value in assay [3] is “yes”.
As for “NADH dehydrogenase [ubiquinone] 1 alpha subcomplex subunit 5, P23935”, the “listed as a hit” value in assay [4] is listed as “yes”.
Consider “NADH dehydrogenase [ubiquinone] 1 beta subcomplex subunit 9, Q02369”, for which the “listed as a hit” value in assay [5] is “yes”.
Still for that read-out and setting: with “NADH dehydrogenase [ubiquinone] 1 beta subcomplex subunit 8, mitochondrial, Q02372” the entry was “yes”.
Consider “Cytochrome b-c1 complex subunit 1, mitochondrial, P31800”, for which the “listed as a hit” value in assay [6] is given as “yes”.
“NADH dehydrogenase [ubiquinone] 1 alpha subcomplex subunit 6, Q02366”: the “listed as a hit” value in assay [7] is recorded as “yes”.
On the same count and under the same terms, the same measure for “NADH dehydrogenase [ubiquinone] iron-sulfur protein 3, mitochondrial, P23709”: “yes”.
